Assay results: PubChem BioAssay (NCATS)
Inconclusive results are not listed. Entries that show only a call come without a potency. Calls of active or inactive are those of the source. Calls follow the shape of the dose curve; as a rule, active = well fitted cell-killing curve with a large enough effect; inconclusive = small, poorly fitted or top-dose-only effect, or effect the other way; inactive = no such curve, though single readings can be large or run the other way.

assay: Viability qHTS for spleen associated tyrosine kinase inhibitor (SYKi) naive MV4-11 cells (AID 1963823); conditions: MV4-11 AML viability, CellTiter-Glo luminescence, 72 h; series mostly up to 45 µM; also: nearly all actives have a fitted effect of over 40% in size
Excerpt: Department of Medicine, Hematology/Oncology
University Hospital Frankfurt, Germany.
Trials have shown promising clinical activity of the selective SYK inhibitor entospletinib in patients with high expressing HOXA9/MEIS1 acute leukemias. As the development of resistance mechanisms is a common problem in the use of targeted drugs, we performed a chemical library screen to identify drug sensitivities in SYK inhibitor resistant AML cells. […] Glucocorticoids are potent immunosuppressants which work in part by inhibiting the transcription of cytokine genes.
Described herein is a viability screen to look for activity in the SYK inhibitor naive cell line against four NCATS compound libraries (MIPE 5.0, NPC, NPACT, and Kinase) totaling 11372 compounds. Active hits were reacquired for confirmation and further secondary assay testing.
SEQUENCE No. (e.g., 1, 2, 3, etc.); […] (e.g., Cells, Incubation, Reagent, etc.); VALUE; DESCRIPTION.
1; Media; 2uL; white, solid-bottom Corning assay plate.
2; Compounds; 23nL; Echo acoustic dispenser.
3; Cell; 5uL; 500 cells per well.
4: Incubation; 72hr; 37 C, 5% CO2, 95% humidity.
5; Reagent; 3uL; CellTiter-Glo reagent (Promega).
6; Incubation; 10min; room temperature.
7; Detection; Luminescence; ViewLux plate reader (PerkinElmer).
NOTES (numbers refer to Sequence numbers above
1. Quantitative high-throughput screening (qHTS) of small molecule compounds was conducted on naive SYKi MV4-11 cell line.
2. Twenty-three nanoliter of small molecule compounds were added to each assay plates using the Echo acoustic dispenser (Beckman Coulter).
3. Cells were seeded into the assay plates at a final density of 500 cells in 5uL of media per well using the Multi-drop Combi dispenser.
4. Plates were covered with stainless steel gasketed lids and incubated for 72 hours at standard cell culture conditions.
5. Viability was assessed by adding 3uL of CellTiter-Glo detection reagent (Promega).
6. Plates were covered with gasket lids and incubated for 10 minutes at room temperature.
7. Luminescence was measured on a ViewLux plate reader (PerkinElmer).
Potency is read from the fitted curve at half-maximal effect.

Structure (SMILES)	Potency
COC(=O)C1=CCCN(C)C1	inactive
C=C(C)[C@@H]1[C@H]2OC(=O)[C@H]1[C@]1(O)C[C@H]3O[C@]34C(=O)O[C@H]2[C@]14C	inactive
CCOC(=O)CC(SP(=S)(OC)OC)C(=O)OCC (stereo not given)	inactive
CN(C)CCc1ccc(O)cc1	inactive
CC1=C(O)C(=O)C=C2C1=CC=C1[C@@]2(C)CC[C@@]2(C)[C@@H]3C[C@](C)(C(=O)O)CC[C@]3(C)CC[C@]12C	590 nM (active)
C[C@]12CC[C@H](O)C[C@@H]1CC[C@@H]1[C@@H]2CC[C@]2(C)[C@@H](C3=CC(=O)OC3)CC[C@]12O	3210 nM (active)
CC(=O)O[C@H]1C[C@]2(O)[C@@H]3CC[C@@H]4C[C@@H](O)CC[C@]4(C)[C@H]3CC[C@]2(C)[C@H]1c1ccc(=O)oc1	25.9 nM (active)
CC(N)Cc1c[nH]c2ccccc12 (stereo not given)	inactive
CCC1(CC)C(=O)C=CNC1=O	inactive
CN1CN(c2ccccc2)C2(CCN(CCCC(=O)c3ccc(F)cc3)CC2)C1=O	inactive
C=C[C@H]1[C@H](O[C@@H]2O[C@H](CO)[C@@H](O)[C@H](O)[C@H]2O)OC=C2C(=O)OCC[C@H]21	inactive
CO[C@H]1[C@@H](O)[C@@H](C)O[C@@H](O[C@@H]2C=C3C(OC(C)=O)CC4(O)C(CC[C@]5(C)[C@@H](C6=CC(=O)OC6)CC[C@]45O)[C@@]3(C)CC2)[C@@H]1O (stereo not given in full)	68.5 nM (active)
COc1cc(OC)c(OC)cc1C=O	inactive
CC(=O)NC1CCSC1=O (stereo not given)	inactive
COC1CC(OC2CCC3(C=O)C(CCC4C3CCC3(C)C(C5=CC(=O)OC5)CCC43O)C2)OC(C)C1O (stereo not given)	89.3 nM (active)
CC(C)C(Br)C(=O)NC(N)=O (stereo not given)	inactive
CC1N=C(N)OC1c1ccccc1 (stereo not given)	inactive
Cc1c(N)nc([C@H](CC(N)=O)NC[C@@H](N)C(N)=O)nc1C(=O)N[C@H](C(=O)N[C@@H](C)[C@H](O)[C@@H](C)C(=O)N[C@@H](C(=O)NCCc1nc(-c2nc(C(=O)NCCC[S+](C)C)cs2)cs1)[C@@H](C)O)C(O[C@H]1O[C@H](CO)[C@H](O)[C@@H](O)[C@H]1O[C@H]1O[C@H](CO)[C@@H](O)[C@H](OC(N)=O)[C@@H]1O)c1cnc[nH]1 (stereo not given in full)	inactive
CC[C@H]1C[C@@H]2CC[C@@H](O2)[C@@H](C)C(=O)O[C@H](CC)C[C@H]2CC[C@H](O2)[C@H](C)C(=O)O[C@@H](C)C[C@@H]2CC[C@@H](O2)[C@@H](C)C(=O)O[C@H](CC)C[C@H]2CC[C@H](O2)[C@H](C)C(=O)O1	12.2 nM (active)
CCc1c(C(=O)C(N)=O)c2c(OCC(=O)O)cccc2n1Cc1ccccc1	inactive

Structure (SMILES)	Potency
CC(C)(O)C(Cl)(Cl)Cl	inactive
O=C(NCCN1CCC2(CC1)C(=O)NCN2c1cccc(F)c1)c1ccc2ccccc2c1	9200 nM (active)
CC(C)C[C@H](CN)CC(=O)O	inactive
C#CCN(C)[C@H](C)Cc1ccccc1	inactive
COc1cc(C(=O)O[C@H]2[C@@H]3C=CO[C@@H](O[C@@H]4O[C@H](CO)[C@@H](O)[C@H](O)[C@H]4O)[C@@H]3[C@@]3(CO)O[C@@H]23)ccc1O	inactive
C[C@H]1O[C@@H](n2cnc3c(N)ncnc32)C[C@@H]1O	inactive
O=c1[nH]c2cc(Cl)ccc2n1C1CCNCC1	inactive
CNC(=O)Oc1cccc2ccccc12	inactive
COC(=O)N1CCN(C(=O)Cc2ccc(Cl)c(Cl)c2)[C@@H](CN2CCCC2)C1	inactive
CN[C@H]1[C@H](O)[C@H](O[C@@H]2[C@@H](O)[C@H](O[C@H]3O[C@H]([C@H](C)O)[C@@H](O)[C@H](O)[C@H]3N)[C@@H](N)C[C@H]2N)OC[C@@]1(C)O	inactive
Oc1c(Br)cc(Br)cc1Br	inactive
C[C@@H]1O[C@@H](O[C@H]2CC[C@@]3(C)C(CC[C@@H]4C3CC[C@]3(C)[C@@H](C5=CC(=O)OC5)CC[C@]43O)C2)[C@H](O[C@@H]2O[C@H](CO)[C@@H](O)[C@H](O)[C@H]2O)[C@H](O)[C@H]1O (stereo not given in full)	343 nM (active)
Cc1cccc(C)c1NC(=O)CN1CCCC1=O	inactive
CC(C)C(=O)O[C@H]1[C@@H]2[C@H](C)C(=O)O[C@@H]2C[C@@H](C)[C@@H]2C=CC(=O)[C@]21C	3600 nM (active)
COC1=C[C@@H]2[C@@H]3Cc4ccc(OC)c(O)c4[C@]2(CCN3C)CC1=O	inactive
Cc1sc2c(c1C)C(c1ccc(Cl)cc1)=NC(CC(=O)Nc1ccc(O)cc1)c1nnc(C)n1-2 (stereo not given)	148 nM (active)
N[C@@H]1C[C@H]1c1ccccc1	16600 nM (active)
CC(C)(C)OC(=O)c1ncn2c1[C@@H]1CCCN1C(=O)c1c(Br)cccc1-2	inactive
C[C@]12CC[C@H]3[C@@H](CC[C@@]45O[C@@H]4C(O)=C(C#N)C[C@]35C)[C@@H]1CC[C@@H]2O	10500 nM (active)
COC[C@@H]1OC(=O)c2coc3c2[C@]1(C)C1=C(C3=O)[C@H]2CC[C@H](O)[C@@]2(C)C[C@@H]1OC(C)=O	8200 nM (active)
